Screening results from PubChem BioAssay.
An excerpt weighted towards active compounds, which were near 8.7% of everything screened.
AMA1 RON2 block = disrupts binding of P. falciparum AMA1 to RON2. AlphaScreen AMA1-biotinylated RON2 peptide binding. 360,000 compounds, 0.2% hits. AID 720542. Potency, µM (titrated, usually from 58.2 µM), usual class: inhibitors; further: nearly all actives have a fitted effect of over 45% in size
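AMA1 (3D7) with his tag at 25 nM final met compounds first, then biotinylated RON2 peptide at 25 nM; detection used donor plus acceptor beads, 10 µg/mL apiece, read by AlphaScreen after 30 min at room temperature.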
VACV Venus inh = inhibitors of vaccinia virus (Venus reporter) | Vaccinia virus Venus reporter expression, fluorescence | Potency, µM (titrated, usually from 36.5 µM), actives largely listed as inhibitors | 330,000 compounds, 0.46% hits | AID 720580; calls by dose curve; tested in A549 cells; further: nearly all actives have a fitted effect of over 30% in size
VACV mCherry inh = inhibitors of vaccinia virus infection (mCherry reporter signal); Vaccinia virus mCherry reporter infection, fluorescence; Potency, µM (highest dose often 36.5 µM), most hits filed as inhibitors; 310,000 compounds, 0.63% hits; AID 720579; calls by dose curve; tested in A549 cells; further: nearly all actives have a fitted effect of over 35% in size
Pf growth 96h = inhibits malaria parasite growth, 96 h; AID 504834; Potency, µM (highest dose often 28.7 µM), actives largely listed as inhibitors; 320,000 compounds, 6.9% hits; P. falciparum luciferase reporter growth, 96 h
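Compounds incubated with erythrocytes infected by luciferase-expressing P. falciparum (2% hematocrit, 0.05% parasitemia final) for 96 hours, 37 C in 5% CO2. Growth inhibition scored as decreased luciferase luminescence.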
Pf growth 48h = inhibits P. falciparum growth in the first generation, 48 h; P. falciparum luciferase growth in erythrocytes, 48 h; Potency, µM (titrated, usually from 28.7 µM), most hits filed as inhibitors; 310,000 compounds, 5.9% hits
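Growth was read as firefly luciferase luminescence after a 48 h, 37 C, 5% CO2 exposure of compounds to reporter-bearing P. falciparum cultures (0.1% parasitemia, 2% hematocrit final) in Albumax-supplemented RPMI 1640.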
Numbers stand for hits; 0 = inactive; ? = inconclusive; - = no result given; [ ] = dose if it differs, or a comment. Unless noted, the call rests on the fitted dose curve; in most records, active means well fitted curve in the direction sought with a large enough effect; inconclusive means small, poorly fitted or top-dose-only effect, or another doubt; inactive means no such curve, though single readings can be large; an effect the other way counts as inactive or inconclusive.

SMILES	AMA1 RON2 block	VACV Venus inh	VACV mCherry inh	Pf growth 96h	Pf growth 48h
Cc1ccc(Cl)cc1N1CCN(c2cccc[n+]2C)CC1	0	0	0	0.738µM	4.15µM
CCOc1ncccc1C(=O)Nc1ccc(S(=O)(=O)N2CCCC2)cc1	0	0	0	0	0
COc1ccc(-n2c(Cc3cccn3C)nnc2SCC(=O)Nc2cccc(F)c2)cc1	0	0	0	?	8.28µM
COc1ccc2c(c1)C(=O)[C@H](O)[C@@H](c1ccc(OC)c(Br)c1)O2	0	0	?	2.1µM	3.7µM
Clc1ccc(CN2C3=NCCCN3c3ccccc32)c(Cl)c1	0	0	0	1.04µM	?
CCCN1CNc2c(c(=O)[nH]c(=S)n2CCc2cccc(OC)c2OC)C1	-	0	0	-	-
CC(=O)C1=C(C)Nc2ncnn2C1c1ccccc1Cl (centres undefined)	0	0	0	0.522µM	0
Cc1ccc(O)c(NC2=C(Cl)C(=O)N(Cc3ccccc3)C2=O)c1	0	0	?	?	11.7µM
CC(=O)Nc1cccc2c1C(=O)N(c1ccc(OC(C)=O)cc1)C2=O	0	0	0	2.6µM	0
Cc1ccc(-n2nc(C(=O)Nc3ccc(C)c(F)c3)c3c4ccccc4n(C)c3c2=O)cc1	-	0	0	-	-
CCOC(=O)c1c(-n2c(C)cc(C=C3C(=O)NC(=S)NC3=O)c2C)sc2c1CCCC2	0	-	-	11.7µM	11.7µM
COc1ccc(O)c(/C=N/Nc2nc(C)cc(-c3ccccc3)n2)c1	0	0[7.34 µM]	0[7.34 µM]	-	-
Cc1ccn2c(NC(=O)c3ccco3)c(-c3ccccc3)nc2c1	0	0	0	4.15µM	0
Cc1ccc(S(=O)(=O)Nc2ccccc2-c2ccccc2)cc1	0	-	-	11.7µM	0
COc1cc(NC(=O)CSc2ccc(-c3ccco3)nn2)cc(OC)c1	0	-	-	10µM	0
COC(=O)c1[nH]c2ccccc2c1NC(=O)C(C)N1CCOCC1 (centres undefined)	0	-	-	0	0
C=CC(=O)N1C/C=C\C(c2ccc(OC)cc2)N(Cc2ccc(F)cc2)C(=O)C1 (centres undefined)	0	0.891µM	?	0	0
O=C(Nc1ccccc1)Nc1nc(-c2ccc(F)c(F)c2)cs1	0	0	0	13µM	12µM
Cc1cccc(N2CCN(c3cc(C)nc4nnnn34)CC2C)c1 (centres undefined)	0	0	0	?	?
COc1ccc(NC(=O)CN(C)C(=O)c2ccc(-c3cccc(C(F)(F)F)c3)o2)cc1	0	0	0	0.37µM	?
Cc1ccc(C)c(Cn2c(=O)n(-c3ccccc3)c(=O)c3c4c(sc32)CCCC4)c1	-	0	0	-	-
CCOc1ccc(NC(=O)CSC2=Nc3ccccc3C3=NC(CC(=O)NCc4cccs4)C(=O)N23)cc1 (centres undefined)	-	0	0	-	-
Cc1cccc(N(CC(=O)Nc2ccccc2-c2ccccc2)S(=O)(=O)c2ccccc2)c1C	0	0	?	0	8.28µM
CCOc1ccc(N2C(=O)Nc3ccc(Br)cc3C2(O)C(=O)NCCCN(C)C)cc1 (centres undefined)	?	0	0	?	0
Cc1c(/C(Cc2ccccc2)=N/O)c2ccccc2n1C	0	?	-	10µM	?
SMILES	AMA1 RON2 block	VACV Venus inh	VACV mCherry inh	Pf growth 96h	Pf growth 48h
O=C(CN1C(=O)C(c2ccccc2)Oc2cccnc21)NCc1ccccc1F (centres undefined)	0	0[7.34 µM]	0[7.34 µM]	9.28µM	?
Brc1ccc(CN2C3=NCCCN3c3ccccc32)cc1	0	-	-	0	11.7µM
Fc1ccc(/C=N/Nc2nnnn2-c2ccccc2)cc1	0	0	0	8.3µM	0
CN(C)c1ccc(N=Nc2ccccc2C(=O)OCC(=O)N2CCCC2)cc1	?	0	0	13.1µM	?
CCCCCCNC(=O)N[C@H](C(=O)NCCC[C@H]1CN2C(=NC[C@H]2C)N1CCC(c1ccccc1)c1ccccc1)C(C)O (some centres undefined)	-	-	-	2.9µM	9.3µM
NCCCCCCNS(=O)(=O)c1ccc2c(Cl)cccc2c1	-	0	0	-	-
CN1CCc2c(sc3nc(SCC(=O)N4CCOCC4)nc(N)c23)C1	0	0	0[1.46 µM]	0	?
COCCNc1oc(-c2ccccc2)nc1S(=O)(=O)c1ccc(Br)cc1	-	0	0	-	-
c1ccc2c(c1)NC1(CCCC1)n1c-2nc2ccccc21	0	0	0	0	0
Cc1ccccc1NC(=O)C1CCN(S(=O)(=O)c2ccccc2)CC1	-	0	0	-	-
CC(=O)Nc1ccc(S(=O)(=O)NCCc2csc3nc(-c4cccc(C)c4)nn23)cc1	-	0	0	-	-
C=CCN1CCN(C(=O)c2ccc(-c3ccccc3)cc2)CC1	0	-	-	1.3µM	0
CCc1ccccc1NS(=O)(=O)c1cc(Br)cc2c1N(C(=O)C1CC1)CC2	-	0	0	-	-
O=C(CSc1nc(-c2ccncc2)nn1CC(=O)N1CCCCC1)NC1CCCC1	3.77µM	0	0	0	0
CCOc1ccc(N2C(=O)Nc3ccc(Br)cc3C2(O)C(=O)NCCN(C)C)cc1 (centres undefined)	0	0	0	1.85µM	0
CC(=O)Nc1cccc2c1C(=O)N(c1cccc(OC(C)=O)c1)C2=O	0	-	-	0	0
CCOC(=O)Cn1c(=O)oc2cc(S(=O)(=O)NCCC(C)C)ccc21	0	0	0	?	-
COc1ccc(NC(=O)CSc2nc3ccccc3n2CC(=O)N2CCCC(C)C2)cc1 (centres undefined)	-	0	0	-	-
COc1ccc(NC(=O)C(CC(=O)O)Cc2ccccc2)cc1 (centres undefined)	0	-	-	7.38µM	0
O=C(CSc1nc(-c2ccc(F)cc2)[nH]c1-c1ccccc1)Nc1ccccc1	-	0	0	-	-
Cc1ccc(N2C=Nc3ccc(C)c4nc(C)cc2c34)cc1	0	0	-	0	9.28µM
CCn1cc(C(=O)N2CCN(c3ccccc3F)CC2)c(=O)c2cc(S(=O)(=O)N(C)C3CCCCC3)ccc21	-	0	0	-	-
Cc1ccc2c(CN3CCN(Cc4ccccc4)CC3)cc(=O)oc2c1C	?	0	0	?	0
O=C(NC(=S)Nc1ccc(N2CCOCC2)c(Cl)c1)c1cccs1	0	0	0	2.3µM	?
CCC(C)C1NC(=O)C(NC(=O)C(CC(C)C)N(C)C(=O)C2CCCN2C(=O)C(C)O)C(C)OC(=O)C(Cc2ccc(OC)cc2)N(C)C(=O)C2CCCN2C(=O)C(CC(C)C)NC(=O)[C@H](C)C(=O)[C@H](C(C)C)OC(=O)CC1O (some centres undefined)	0	?	?	-	-
SMILES	AMA1 RON2 block	VACV Venus inh	VACV mCherry inh	Pf growth 96h	Pf growth 48h
Cc1nnc(NC(=O)CCC(=O)NCc2cccs2)s1	0	-	-	0	0
COc1cccc2c1Oc1ncccc1N(c1ccc(C(=O)NCc3ccccc3Cl)s1)C2	-	0	0	-	-
COc1ccccc1NS(=O)(=O)c1cc(NC(=O)c2ccco2)ccc1N1CCOCC1	0	0	0	10µM	?
O=C(NC1(Cc2ccccc2)CCN(Cc2ccc(-c3ccccc3)cc2)C1=O)c1ccccc1 (centres undefined)	0	?	11µM	?	?
CCOC(=O)/C(C#N)=C1/C=CN(C)C(C)=N1	0	0	0	0	0
COc1ccccc1N1CCN(c2cc(C)nc3nncn23)CC1	-	0	0	-	-
CC(C)NC(=O)C1(O)c2ccccc2NC(=O)N1c1ccc(Cl)c(Cl)c1 (centres undefined)	0	0	0	10.4µM	0
